In all, about 340,000 compounds went through this assay and about 1,000 (0.29%) were called active. Only a sample is shown. Results with a measured potency or affinity are listed apart. A number with no mark means an inactive call. Cut-off read from the data, not from the text of the source: inconclusive = inhibition above about 27% without an active follow-up result; inactive = below that.

The assay is described as follows: H1N1 influenza NS1A inhibitors, functional cell based assay (AID 504329). To be noted: percent inhibition, at 12.5 µM, stronger effect = higher value.
In general, inhibition refers to the change of the read-out against control, counted positive when it falls. Consider `CC(C)C(NC(=O)C1CC(=O)N(Cc2ccccc2)C1)c1nc2ccccc2[nH]1` (stereo not drawn), for which the inhibition is -13.6%.
Consider `O=C(c1cc2ccccc2c(=O)o1)N1CCCCCC1`, for which the inhibition was -12.3%.
As to `Cc1cc(N2CCOCC2)ccc1/C=C1\NC(=O)N(Cc2ccccc2F)C1=O`, the inhibition was -4.62%.
For `CC(=O)Nc1nc(CCl)cs1`, the inhibition was -0.43%.
To `Oc1[nH]c2ccccc2c1N=Nc1ccccc1F` belongs -4.52%; to `O=S(=O)(O)c1cccc(N=Nc2c(O)ccc3ccccc23)c1`, 22.8%; to `NS(=O)(=O)c1ccc(N=Nc2c(O)ccc3ccccc23)cc1`, 7.02%.
For `Cn1c(O)c(N=Nc2ccc(F)cc2)c2ccccc21` the value was -0.89%; for `O=C(O)c1cc2ccccc2c(N=Nc2cccnc2)c1O`, 16.2%; for `O=C(O)c1cc(N=Nc2c(O)ccc3ccccc23)cc(C(=O)O)c1`, 13.6%.
In the case of `Oc1ccc(N=Nc2ccc3ccccc3c2)cc1`, the inhibition was 3.88%.
For `NS(=O)(=O)c1ccc(N=Nc2c(O)c(C(=O)O)cc3ccccc23)cc1` the value was 14%.
For `Cc1ccccc1C(=O)N=c1sccn1C`, the inhibition is -5.97%.
In the case of `O=C(NC1CCCCC1)c1c(O)nc2sccn2c1=O`, the inhibition is 0.11%.
With `O=C(COc1ccccc1Cl)Nc1ccccc1C(=O)Nc1cccc(C(=O)O)c1`, the inhibition is 1.12%.
Regarding `COc1ccc(-c2cc(C(=O)Nc3cccc(S(=O)(=O)NCc4ccco4)c3)c3ccccc3n2)cc1OC`, the inhibition was -2.45%.
Take `COc1ccccc1C(=O)N/C(=C\c1ccc(Br)cc1)C(=O)NCCO`: the inhibition was -1.68%.
For `COC(=O)N/N=C(\C)c1ccc(C)c([N+](=O)[O-])c1` the value was 2.68%; for `CCC(CC)C(=O)Nc1nnc(S(=O)(=O)Nc2ccccc2C)s1`, -5.98%.
To `O=C(COc1ccccc1)NCC(=O)N/N=C/c1ccco1` belongs 8.38%.
For `O=C(Nc1ccccc1N1CCOCC1)c1cccc(Oc2ccccc2)c1` the value was 5.8%; for `CCCCn1c(O)c(N=Nc2ccccn2)c2ccccc21`, -1.48%.
As to `Oc1[nH]c2ccccc2c1N=Nc1ccccn1`, the inhibition was -23.1%.
Regarding `CN(C)S(=O)(=O)c1ccc(Cl)c(C(=O)NNC(=O)Cc2nc3ccccc3n2C)c1`, the inhibition was -3.93%.
With `CCO/C=C1\C(=O)N(c2ccccc2)C(=O)c2ccccc21`, the inhibition was 4.03%.
With `CCO/C=C1/C(=O)N(c2ccc(OC)cc2)C(=O)c2ccccc21`, the inhibition is 1.21%.
To `CCOc1ccc(N2C(=O)c3ccccc3C2=O)cc1` belongs 5.19%; to `Cc1cc(C)nc(NS(=O)(=O)c2ccc(N3C(=O)c4ccccc4C3=O)cc2)n1`, -5.14%; to `Cc1[nH]c2ccccc2c1C(=O)C(=O)N1CCCc2ccccc21`, -5.75%.
Take `Cc1cc(N(CCO)CCO)ccc1C(c1ccc(N(CCO)CCO)cc1C)c1ccccc1Cl`: the inhibition is 19.6%.
Regarding `Nc1ccc(N(CCO)CCO)cc1`, the inhibition is 11.7%.
For `O=C1CCC(C(=O)N2CCSCC2)CN1CCc1ccccc1` (stereo not drawn) the value was 5.31%; for `CCOC(=O)C1=C(Cc2ccc(Cl)cc2)C(=O)c2ccccc2C1=O`, 21.1%.
Take `CCOC(=O)C1=C(Cc2ccc(F)cc2)C(=O)c2ccccc2C1=O`: the inhibition is 19.2%.
For `N#Cc1c(N)nc2c(c1-c1ccc(F)cc1)CCC2` the value was 0.84%.
For `C[C@H](C(=O)NCc1ccccc1)C(=O)c1ccccc1`, the inhibition was 8.83%.
As to `COc1ccc(-c2csc(N(CCc3ccc(OC)c(OC)c3)C(=O)COc3ccccc3)n2)cc1`, the inhibition was 1.44%.
As for `CC(C)CCn1nnnc1C(c1ccc(F)cc1)N1CCC(C(N)=O)CC1` (stereo not drawn), the inhibition is -2.77%.
For `CC(=O)c1ccc(-c2ccccc2)cc1` the value was 7.71%; for `O=C(NCc1cccs1)C1CCN(c2nccs2)CC1`, 5.59%.
For `COc1cc(/C=N/NC(=O)c2ccncc2)c([N+](=O)[O-])cc1OC` the value was -2.25%.
In the case of `O=C(N/N=C/c1ccc(Br)cc1)c1cc[n+]([O-])cc1`, the inhibition was 6.04%.
To `COc1ccc(/C=N\NC(=O)C2=NNC(=O)C2C)cc1` (stereo not drawn) belongs 3.13%; to `COc1cc(OC)c([N+](=O)[O-])cc1/C=N/NC(=O)c1ccncc1`, 1.29%.
For `O=C(N/N=C/c1ccccc1)c1cc[n+]([O-])cc1` the value was -4.01%.
Turning to `COc1cc(/C=N/NC(=S)Nc2cccc(C(=O)O)c2)ccc1O`, the inhibition was -4%.
For `COc1cc(/C=N/NC(=O)C2=NNC(=O)C2C)ccc1O` (stereo not drawn) the value was -32.2%; for `COc1cc(/C=N/NC(=S)Nc2cccc(C(=O)O)c2)cc(OC)c1OC`, -7.56%; for `CC(NC(=O)c1ccc(NC(=O)CC2SC(N3CCCC3)=NC2=O)cc1)c1ccccc1` (stereo not drawn), -7.82%.
In the case of `O=S(=O)(c1ccc(S(=O)(=O)N2CCOCC2)cc1)N1CCCC1`, the inhibition was 4.18%.
For `CCCCC(=O)N(c1ccc(C(=O)O)cc1)c1nc(-c2ccc(Cl)cc2)c(CC)s1` the value was -4.2%; for `O=C(NC1CCCCC1)C1CC(=O)N(Cc2ccccc2)C1` (stereo not drawn), -1.57%; for `C[N+](C)(C)C(Cc1ccccc1)C(=O)[O-]` (stereo not drawn), -4.58%.
To `COc1ccccc1/C=N/NC(=O)C(=O)NCc1cccnc1` belongs -1.04%; to `CCOc1cc(/C=N/NC(=O)c2cccnc2)ccc1O`, 11.3%; to `CCOc1cc(Br)cc(/C=N/NC(=O)c2cccnc2)c1O`, 15.9%.
Turning to `O=C(O)c1cccc(NC(=S)N/N=C/c2cccnc2)c1`, the inhibition is 4.47%.
As to `COc1cccc(/C=N/NC(=O)C[n+]2ccccc2)c1OC`, the inhibition is 0.86%.
To `COc1cccc(/C=N/NC(=O)C(=O)NCc2cccnc2)c1OC` belongs -5.14%; to `O=C(O)c1cccc(NC(=S)N/N=C/c2cccc(O)c2)c1`, 2.28%.
For `COc1cc(OC)c(OC)cc1/C=N/NC(=O)C[n+]1ccccc1` the value was -11.7%; for `CCOc1ccc(NS(=O)(=O)c2cccc(C(=O)NCC3(N(C)C)CCCCC3)c2)cc1`, 0.36%; for `Cc1cc2nc(-c3ccc[nH]c3=O)n(Cc3ccc(F)cc3)c2cc1C`, 1.86%.
